# In PMC5540273 (PLoS ONE, 2017):
# Where two headings read alike, the source gives them in different places.
# Columns and labels:
# Conditions in all cases: n = 1
# MAP4K4 = system: MAP4K4
# MAP4K5 = system: MAP4K5
# MAPKAPK2 = system: MAPKAPK2
# MAPKAPK5 = system: MAPKAPK5
# MARK1 = system: MARK1
# MARK2 = system: MARK2
# MARK3 = system: MARK3
# MARK4 = system: MARK4
# MAST1 = system: MAST1
# MEK1 = system: T1, MEK1
# T1 construct: gene MAP2K1
# [1] = concentration: 1 μM, replicates: in singlicate
# 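Further: KINOMEscan kinase panel screen.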
SMILES,%Inh (MAP4K4; [1]),%Inh (MAP4K5; [1]),%Inh (MAPKAPK2; [1]),%Inh (MAPKAPK5; [1]),%Inh (MARK1; [1]),%Inh (MARK2; [1]),%Inh (MARK3; [1]),%Inh (MARK4; [1]),%Inh (MAST1; [1]),%Inh (MEK1; [1]),%Inh (MAP4K4; 1 µM),%Inh (MAP4K5; 1 µM),%Inh (MAPKAPK2; 1 µM),%Inh (MAPKAPK5; 1 µM),%Inh (MARK1; 1 µM),%Inh (MARK2; 1 µM),%Inh (MARK3; 1 µM),%Inh (MARK4; 1 µM),%Inh (MAST1; 1 µM),%Inh (MEK1; 1 µM)
CS(=O)(=O)c1ccc(-c2nc3n(c2-c2ccncc2)CCC3)cc1 [SKF-105942],0%,0%,36%,0%,0%,0%,0%,0%,0%,0%,–,–,–,–,–,–,–,–,–,–
O=S(=O)(c1ccc(-c2ccnc3[nH]ccc23)cc1)N1CCCC1 [GSK846226],0%,0%,0%,0%,0%,8%,0%,0%,0%,24%,–,–,–,–,–,–,–,–,–,–
CN1C(=O)C(Nc2ccc(Cl)c(C(=O)O)c2)=C(c2ccc(Cl)cc2)C1=O [SB-404290],0%,0%,23%,12%,0%,27%,0%,13%,42%,0%,–,–,–,–,–,–,–,–,–,–
CS(=O)(=O)c1ccc(-c2c(-c3ncn[nH]3)sc(N3CCOCC3)c2C#N)cc1,0%,0%,0%,0%,26%,10%,0%,24%,21%,2%,–,–,–,–,–,–,–,–,–,–
CC(C)(C)c1ccc(C(=O)Nc2cn3cc(Cl)ccc3n2)cc1,2%,2%,0%,0%,0%,78%,0%,0%,0%,24%,–,–,–,–,–,–,–,–,–,–
Cc1ccc(NC(=O)Nc2cccc(Cl)c2)cc1-c1ccc(C(=O)Nc2ccncc2)cc1 [GSK1398468],0%,0%,0%,0%,26%,0%,0%,12%,0%,100%,–,–,–,–,–,–,–,–,–,–
O=C1NC(=O)C(N2CCc3ccccc32)=C1c1ccccc1Cl [SB-373598],26%,24%,33%,8%,9%,10%,0%,17%,0%,13%,–,–,–,–,–,–,–,–,–,–
Cc1ccc(NC(=O)Nc2cc(C(C)(C)C)nn2-c2ccccc2)cc1 [GSK1014915],19%,11%,25%,0%,0%,0%,17%,10%,0%,0%,–,–,–,–,–,–,–,–,–,–
Cn1ccc2ncnc(Oc3ccc(NC(=O)Nc4ccccc4)cc3)c21,0%,0%,0%,0%,11%,0%,50%,10%,18%,0%,–,–,–,–,–,–,–,–,–,–
COc1cc2ncn(-c3cc(OCC4CCCO4)c(C(N)=O)s3)c2cc1OC (stereo not shown) [GSK204607],6%,4%,0%,0%,0%,0%,0%,0%,2%,24%,–,–,–,–,–,–,–,–,–,–
Cn1ccc2ncnc(Oc3ccc(Nc4nc5ccccc5[nH]4)cc3)c21,0%,0%,0%,0%,0%,9%,0%,13%,0%,0%,–,–,–,–,–,–,–,–,–,–
O=C(Nc1ccc2c(c1)OCO2)NC1CCN(c2ccnc(Nc3ccc(F)cc3)n2)C1 (stereo not shown) [GSK1379724],8%,0%,5%,0%,0%,0%,0%,0%,0%,0%,–,–,–,–,–,–,–,–,–,–
Nc1ncnc2[nH]c(-c3ccccc3)nc12 [AH5015],4%,0%,12%,0%,0%,0%,0%,0%,0%,0%,–,–,–,–,–,–,–,–,–,–
O=C(Nc1n[nH]c2cc(-c3cccc(F)c3F)ccc12)C1CC1 [SB-733894],32%,0%,0%,0%,27%,25%,0%,7%,18%,1%,–,–,–,–,–,–,–,–,–,–
Cl.O=C(Nc1cccc(-c2nn3ncccc3c2-c2ccnc(Nc3cccnc3)n2)c1)c1c(F)cccc1F [GSK312879],2%,5%,21%,0%,0%,0%,0%,0%,6%,0%,–,–,–,–,–,–,–,–,–,–
Cc1ccc(NC(=O)Nc2cccc(C(F)(F)F)c2)cc1 [GSK955403],–,–,–,–,–,–,–,–,–,–,0%,0%,0%,0%,0%,0%,0%,4%,21%,5%
COc1cc2nccc(Nc3ccc(NC(=O)c4ccc(C)cc4)c(O)c3)c2cc1OC.Cl [GW440132],0%,3%,8%,0%,0%,0%,0%,14%,0%,8%,–,–,–,–,–,–,–,–,–,–
Cc1csc(-c2nc(Nc3ccncc3)c3ccccc3n2)n1 [GW869640],14%,0%,0%,3%,25%,13%,0%,38%,60%,13%,–,–,–,–,–,–,–,–,–,–
CC1=C(C(=O)Nc2cc3cn[nH]c3cc2F)C(c2ccc(C(F)(F)F)cc2)CC(=O)N1 (stereo not shown) [GSK429286],59%,75%,21%,0%,0%,0%,0%,0%,0%,0%,–,–,–,–,–,–,–,–,–,–
